Source: PubChem
RORgamma inh: qHTS for inhibitors of ROR gamma transcriptional activity. 310,000 compounds, 5.4% hits. Potency, µM (highest dose often 53.6 µM), inactives show top-dose activity change, negative = inhibition, usual class: inhibitors. Drosophila S2 Gal4-RORgamma UAS-luciferase reporter, 20 h. AID 2551, 2010; further: potency means the concentration at half of the fitted maximal effect; nearly all actives have a fitted effect of over 60% in size
Target sequence (P51450 whole entry, looked up, the tested form may be a part): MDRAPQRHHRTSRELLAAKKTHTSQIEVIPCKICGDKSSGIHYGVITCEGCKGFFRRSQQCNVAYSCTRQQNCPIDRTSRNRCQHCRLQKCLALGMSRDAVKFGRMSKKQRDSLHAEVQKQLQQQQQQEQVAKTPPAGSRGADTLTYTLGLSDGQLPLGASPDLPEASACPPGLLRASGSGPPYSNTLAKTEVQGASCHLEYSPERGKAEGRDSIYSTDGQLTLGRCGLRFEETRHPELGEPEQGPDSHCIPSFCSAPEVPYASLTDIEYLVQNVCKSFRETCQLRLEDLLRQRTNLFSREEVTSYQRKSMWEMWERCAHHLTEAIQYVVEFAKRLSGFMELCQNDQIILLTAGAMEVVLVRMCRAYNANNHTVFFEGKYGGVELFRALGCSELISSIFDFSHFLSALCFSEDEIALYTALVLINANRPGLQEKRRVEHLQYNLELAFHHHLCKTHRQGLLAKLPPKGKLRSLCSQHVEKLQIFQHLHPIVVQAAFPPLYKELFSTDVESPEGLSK
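Stably transfected Drosophila Schneider cells are the test system, with ROR gamma fused to Gal4 and luciferase under UAS control; luminescence is read after 20 hr of 700 uM copper sulfate induction at ambient temperature.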
IL-1B inflam inh: qHTS for Inhibitors of Inflammasome Signaling: IL-1-beta AlphaLISA Primary Screen | 360,000 compounds, 4.7% hits | THP-1 LPS/ATP IL-1B secretion, AlphaLISA, 16 h; active compounds read low | activity change, % at 57.5 µM; in the data active means activity change below about -50%; inconclusive means mostly about -30% to -49%
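THP-1 cells pretreated 1 hr with compounds (up to 57.5 uM final), then stimulated with LPS (250 ng/mL final) plus ATP (1.25 mM final); secreted IL-1B measured by AlphaLISA after 16 hr, decreased signal indicating inhibition.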
LDHA block: qHTS assay for inhibitors of human lactate dehydrogenase | purified LDHA, NADH/diaphorase-resazurin fluorescence; active compounds read low | activity change, % (values are at about 110 or 230 µM) | AID 1347041, 2019 | L-lactate dehydrogenase A chain (Homo sapiens), P00338 | 480,000 compounds, 0.15% hits; in the data active means activity change below about -30%; inconclusive means mostly about -25% to -30%;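 further: plate controls were DMSO wells for no effect and wells without enzyme for full effect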
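Human LDH5 at 2 nM final in Tris HCl pH 7.4 with 0.06 mM NADH and 0.2 mM pyruvate, reacted 5 minutes at room temperature. Remaining NADH coupled via diaphorase/resazurin; resorufin fluorescence read at 0 and 20 minutes, normalized to enzyme-free and DMSO wells.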
TDP1 cell noCPT: qHTS for Inhibitors of human tyrosyl-DNA phosphodiesterase 1 (TDP1): qHTS in cells in absence of CPT; DT40 Tdp1-/- hTDP1 cells, no CPT, ATP luminescence, 48 h; Potency, µM (top dose mostly 46.2 µM), for inactives: at the top dose activity change, negative = growth inhibition, hits mostly inhibitors; 420,000 compounds, 15% hits; further: potency means the concentration at half of the fitted maximal effect; nearly all actives have a fitted effect of over 55% in size
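Growth of hTDP1-complemented DT40 Tdp1-knockout cells is measured by ATP luminescence after at least 48 hr compound exposure at 37 °C, with DMSO substituting for the 20 nM CPT used in the parallel screen.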
TDP1 cell CPT: qHTS for Inhibitors of human tyrosyl-DNA phosphodiesterase 1 (TDP1): qHTS in cells in presence of CPT; chicken DT40 Tdp1-/-;hTDP1 cells + 20 nM CPT, ATP luminescence, 48 h; Potency, µM (titrated, usually from 46.2 µM), without a hit: at the highest dose activity change, negative = growth inhibition, usual class: inhibitors; 420,000 compounds, 12% hits; AID 686979, 2013; further: potency means the concentration at half of the fitted maximal effect; nearly all actives have a fitted effect of over 55% in size
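Chicken DT40 Tdp1-/- cells complemented with human TDP1, 400 cells/well, exposed to compounds plus 20 nM camptothecin for at least 48 h at 37 C; viability read as ATP content by CellTiter-Glo luminescence.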
VP16 counter: VP16 counterscreen qHTS for inhibitors of ROR gamma transcriptional activity | 310,000 compounds, 3.5% hits | Drosophila S2 Gal4-VP16 UAS-luciferase, luminescence, 20 h | Potency, µM (top dose mostly 53.6 µM), without a hit: top-dose activity, negative = inhibition, usual class: inhibitors;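 further: Gal4-VP16 expression switched on by copper sulfate through the metallothionein promoter; potency means the concentration at half of the fitted maximal effect; nearly all actives have a fitted effect of over 50% in size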
* = called active by the depositor; i = inactive; ? = inconclusive; / = no result given; [ ] = remark or other dose. Most compounds without a hit are left out; they make up all but 18% or so of the library. Unless noted, the call rests on the fitted dose curve; in most records, active means well fitted curve in the direction sought with a large enough effect; inconclusive means small, poorly fitted or top-dose-only effect, or another doubt; inactive means no such curve, though single readings can be large; an effect the other way counts as inactive or inconclusive. Unless noted, on the % scale 0 is the no-effect control and ±100 the full control effect.

SMILES	RORgamma inh	IL-1B inflam inh	LDHA block	TDP1 cell noCPT	TDP1 cell CPT	VP16 counter
CN(C(=O)CSc1nc(CN2CCOCC2)nc2ccccc12)C1CCS(=O)(=O)C1 (stereo unspecified)	/	/	0	/	/	/
Cc1oc(-c2ccccc2)nc1C(=O)OCC(=O)NC(C)C(C)C (stereo unspecified)	/	/	0	/	/	/
O=C(c1ccc(Cn2c(=S)[nH]c3cc4c(cc3c2=O)OCO4)cc1)N1CCN(c2ccccc2)CC1	3.2µM*	-3	-8	23µM*	?	6.3µM*
Cc1ccc2c(=O)cc(C(=O)N3CCN(C(c4ccccc4)c4ccccc4)CC3)oc2c1	/	/	-3	/	/	/
CCOC(=O)N1CCN(C(=O)c2nn3c(C(F)(F)F)cc(-c4ccccc4)nc3c2Cl)CC1	/	/	5	/	/	/
CCn1c(C)cc(C=C2C(=O)c3ccccc3C2=O)c1C	11µM*	0	-8	?	?	-42%
COc1ccc2cc1Oc1ccc(cc1)C[C@H]1c3c(cc(OC)c4c3Oc3c(ccc5c3[C@H](C2)N(C)CC5)O4)CCN1C	/	-17	-2	5.2µM*	5.8µM*	/
O=C(Nc1ccc(Br)cc1)NC1CCCCCCC1	?	-90*	1	?	?	?
Nc1nccnc1C(=O)Nc1cccc(F)c1	/	/	7	/	/	/
CCN(CC)c1ccc(N=Cc2ccc([N+](=O)[O-])o2)cc1	?	-67*	29	10µM*	5.8µM*	22µM*
Cc1nc(-c2ccc(F)cc2)sc1CCNC(=O)C1CCCC1	/	/	1	/	/	/
Cc1cccc(NC(=O)CSc2ncc3c(n2)-c2cc(C)ccc2N(C)S3(=O)=O)c1	/	/	-1	/	/	/
CC1CCN(S(=O)(=O)c2ccc3c(ccc(=O)n3CC(=O)Nc3cccc(F)c3)c2)CC1	/	/	-1	13µM*	15µM*	/
Cc1cc(NC(=O)c2ccc3nccnc3c2)ccc1Br	/	9	-5	?	?	/
O=C(OCc1ccccc1)c1cccnc1	1%[10 µM]	/	0	9.4µM*	?	3%
O=C(COC(=O)C12CC3CC(CC(Cl)(C3)C1)C2)Nc1cccc([N+](=O)[O-])c1	/	/	-20	/	/	/
CC(=O)N1CCC(N(Cc2ccco2)C(=O)Nc2ccccc2C(F)(F)F)CC1	/	/	6	/	/	/
Cc1c(CCO)sc[n+]1CCc1ccccc1	/	/	/	7%	?	/
CC1CN(S(=O)(=O)c2cccc(C(=O)OCC(=O)c3cccs3)c2)CC(C)O1 (stereo unspecified)	10%	18	-3	-27%	-21%	-6%
CC(C)(C)OC(=O)N1Cc2cc3ccccc3nc2C1	/	17	0	?	?	/
COc1ccc(C(=O)NC2CCCCC2)cc1C	/	/	4	/	/	/
CCN(CC)C(=O)c1sc(NC(=O)C2c3ccccc3Oc3ccccc32)c(C#N)c1C	/	/	-22	/	/	/
O=S(=O)(c1cccc(Cl)c1)N1CCC(c2nc3ccccc3[nH]2)CC1	?	-13	1	18µM*	21µM*	14%
O=C(N/N=C/C=C/c1ccccc1)c1cccc(Br)c1	1µM*	-26	-5	21µM*	?	5µM*
COC(=O)COc1ccc(/C=N/NC(=O)c2ccc(N(Cc3ccccc3)S(C)(=O)=O)cc2)cc1	?	-95*	-8	-29%	-25%	?
SMILES	RORgamma inh	IL-1B inflam inh	LDHA block	TDP1 cell noCPT	TDP1 cell CPT	VP16 counter
CCCCN1CNC(=S)N(Cc2ccccc2)C1	4µM*	-3	-4	8%	-1%	5.6µM*
C#CCOCCOCCOCCNc1nc(N2CCN(C(=O)Cn3cc(CCCCN)nn3)CC2)nc(N2CCN(C(=O)Cn3cc(CC(C)O)nn3)CC2)n1 (stereo unspecified)	-39%	-1	6	5%	-7%	-28%
Cc1ccc(NC(=O)c2cc(=O)c3ccc(C)cc3o2)c(C)c1	/	/	3	/	/	/
COc1ccc(-c2coc3c(C)c(OCCN4CCCCC4)ccc3c2=O)cc1	/	/	-8	/	/	/
Cc1ccc(C(C)NC(=O)c2cc3cc(Br)ccc3oc2=N)cc1 (stereo unspecified)	16%	i	-1	21µM*	23µM*	2%
CCOC(=O)c1c(NC(=O)COC(=O)c2ccc(O)cc2)sc(C(=O)NC)c1C	/	14	-1	21µM*	18µM*	/
CC(=O)Nc1ccc(NC(=O)C(C)C)cc1Cl	/	/	5	/	/	/
COc1ccc(CCN[C@H]2CS(=O)(=O)C[C@@H]2S(=O)(=O)c2ccc(C)cc2)cc1OC	/	/	-20	/	/	/
S=C(NCc1ccccc1)C(=S)NCc1ccccc1	/	-14	-5	1%	5%	/
O=C(O)c1ccccc1N/N=C/C1=C(N2CCOCC2)C(=C\c2ccccc2)/CC1	?	17	4	12µM*	21µM*	-1%
COc1cccc(/C=N/NC(=O)c2ccc(-c3ccccc3)cc2)c1O	0.71µM*	97	-1	4.6µM*	5.2µM*	3.2µM*
Cc1sc2ccccc2[n+]1CCc1ccccc1	/	/	/	3.2µM*	6.3µM*	/
COc1cc(C)c(S(=O)(=O)N2CCN(c3ccccc3)CC2)cc1C	/	/	0	/	/	/
Cc1ccccc1-c1nnc(SCC(=O)c2ccc(C#N)cc2)n1C	/	/	-7	/	/	/
Cc1ccc2c(c1)[C@H]1[C@H](CO2)[C@H](c2ccccc2)[C@]2(C)C(=O)Nc3cc(F)c(F)cc3C(=O)N12	/	?	-3	?	?	/
COc1ccc(Cl)cc1-c1cc(C(=O)N[C@H](C)c2ccccc2)[nH]n1	/	-22	-2	3.7µM*	2.6µM*	/
O=C(NNC(=O)c1ccccc1Br)c1cnccn1	/	16	0	?	18µM*	/
Fc1ccccc1NC(=S)NCCc1ccccn1	/	/	-4	/	/	/
C=C(C)Cn1c(NCC)nc2c1c(=O)n(C)c(=O)n2C	/	/	-1	/	/	/
COc1ccccc1NC(=O)c1cccc(S(=O)(=O)N2CCN(Cc3ccccc3)CC2)c1	/	-2	-9	?	?	/
